According to PubChem BioAssay AID1347426 (Functional Genomics Laboratory (NCATS/FGL), 2020):
Out of some 31,000 sequences screened, about 1,400 (4.5%) were called active. This is one part of a sample in which actives are shown more often than they occur. A number with no mark means an inactive call.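 Rule for the calls: active = median seed-adjusted z-score above 1 or below -1; inactive = the rest.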

assay: Novel Modifiers of Survival Motor Neuron (SMN) Protein: Gene Identification via Genome-wide siRNA Screen; conditions: HEK293T SMN2-luciferase reporter, siRNA knockdown, 72 h; actives lie on both sides;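 note: luminescence tracks full-length SMN protein made from the SMN2 reporter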
In short: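 HEK293T cells stably expressing an SMN2 splicing/cDNA-luciferase reporter were reverse-transfected with a druggable-genome siRNA library and read by luminescence at 72 hours; hits defined by MAD score above 1.0 or below -1.0.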

Sequence | median seed-adjusted z-score
GAUGGGUAAAUGUACAUAUTT against KCNIP4 | -0.401
GAGCUAUAAUCAGACCUGUTT against ART5 | -0.354
GGACCAGACAACGAACUGATT against RNF135 | 0.581
GGAGAGUGGUGAUCGGAUATT against MYOM3 | -0.012
GCUAAGAAGAGAUAAUGAATT against MLKL | 0
AGAGCAUUGGGUACACCAATT against COL6A2 | 0.0119
GGAUGAUAUUCUAUCCUUUTT against IPO13 | 0.612
CAUUGAGACCUAUCUGCUATT against MYH11 | 0
GGAUAUUGGAUUGCCUAGATT against TCFL5 | 1.52 (active)
GGAGGAAUCUUGGUCCUUATT against SLC11A2 | -0.157
GCUUUACAUGGUUUUCGAATT against CASK | -0.422
UGUUGUACCUCUAAUGUCATT against GPR172B | 0.184
GCAAAGUGCCGAAACAAGATT against ATF3 | -0.000485
CAAGCUCUUUGGUCAAGAATT against SNX4 | -0.144
GGGUCAUCAGUAGCAUUGATT against YWHAG | 1.98 (active)
GCAUAGCCCUCAACAAGAATT against IRF6 | -1.79 (active)
GAAAACCCUUGUAAGUAUATT against ZNF354A | 0.401
GCACUUUUCGAGGAGGAGATT against SLC12A7 | -0.0309
GGUUGCUAUAUGUUCCGAATT against MLL | 0.227
GAAAUGGACCAGACACUAATT against POU2F2 | 0.163
CGACCCUCAGAAUGAUAAATT against ARPC3 | -0.237
GGACUACACGUACUUCUCATT against KIRREL3 | -0.206

Sequence | median seed-adjusted z-score
ACAAGACUUAUGCAAGAUATT against XRCC6BP1 | 0.128
CCACCUAUUUGCACAAGGATT against POMT2 | -0.614
GCAUUGCAGAGAACCGACATT against METTL7A | 0.278
CAUCCAAGAUUAUAGUGGATT against PNLIP | 0.385
GGGUGCACCAGAAACAUUATT against VEZF1 | 0.974
GCAUCGAGCAGGAACAGAATT against ATP2B2 | 1.37 (active)
GGCUUAAAGACAUUGAACATT against KLHL1 | 0.067
CCUUUUACAUGUUCUAUUUTT against SIVA1 | 0.0451
GAAGAGAUAUUUACACCUUTT against CD47 | 0.0241
GGCUGAAUUAUGACCGGAATT against PPFIA4 | 0.0399
CCGCAGAUCCUGUAGACUATT against PARD3B | 0.306
CCCAGUUUCUAGUCUGCUATT against SHKBP1 | 0.345
GGUUUGGAGCGAGAGUGGATT against ASB10 | 0
AGCUGGAGGUCAACAAGUATT against TIMP3 | -1.05 (active)
CAGCAUUUAUCAAGUCUUATT against BMP6 | 0.301
GGAGGCAUUUGAAGUUCCATT against FARP1 | -0.487
CAGGCAUCAUAUUUUGAAATT against NUDT3 | 0.674
CUACAAAAGUUUUUCCAGATT against COX7A2L | 0
CGAAUAUACCAGGACGAAATT against SATB1 | 0
GAUUGUCUCUUUAGUGGAATT against TGDS | -0.196
GAUUACUGGUGCGAUGUUATT against L3MBTL4 | -0.189
GCUCAUGGUUGAUGAUUCUTT against RABGGTA | -0.0601

Sequence | median seed-adjusted z-score
GCUCCACCGAGAUUCCUGATT against TCEB1 | 1.08 (active)
ACAAGCACCUAGACCAUGATT against ANGPTL4 | 1.37 (active)
AUAUAUUGCUUGGAGAUGATT against STK16 | 0.113
GGAAAGGUCUAGAUCAGGATT against SEL1L2 | -0.342
GCAGCAACCUUGUCAUCCATT against ZNF692 | 0.556
GGGUUUUAGUAACCUUAGATT against SUCNR1 | 0
GAACUGGGCGAGUAUUACATT against SUPT5H | -4.02 (active)
CUGUAUGGGUGGUCAAUCATT against ABCA1 | -1.27 (active)
CCAAUACUAACAUCUUCAATT against MCART1 | -0.605
GCAGUAUGCAGAUUGUUCATT against FGL1 | -0.259
GGCACUUAAGGUUCGCUAUTT against PPP4C | 1.15 (active)
GAACAAUGAGUAUAUCCUATT against PPP2R5B | 0.237
CCAGGAGCGAUAACAGUAATT against DAZAP1 | 0
CCAGCUUAGUUCAAUAUGATT against GABRA4 | 0.549
CACUAGUUCUAUGACCAUUTT against IMPG1 | -0.252
CUCAUGAACUUGCACAACATT against WNT7A | 0.0931
CAGGUCAAGUGUUACCGAUTT against ZCCHC13 | -0.297
GCCUUUCAUCAGAUCUUCUTT against DBX1 | 0.0137
CAACGACCGGAGGUAUAAATT against BPGM | 0.408
GACUUAACCAAGAGACGUATT against THOC2 | -1.22 (active)
GCUAGAGAUUGACCAGAAATT against NUDC | -0.227
GGACUAUUACAAAUCAAGATT against FLT3 | 0.418

Sequence | median seed-adjusted z-score
GCAGAUCCCUUGUUUUCCUTT against APLN | 0.0181
GAGUUUUUCGAGCUCAUGATT against PGS1 | 1.36 (active)
CCAUCUAGAGUAUCACGCATT against CYGB | -0.34
GGUCUGAAACUCUACUAUATT against SHPRH | 0.169
CCCAUAAUAUCAUUGAGAATT against SREBF2 | -0.606
GGUUCACUUUGAUAGUACUTT against CLCA4 | 0.186
GGCAGUACAUGUACGAUGATT against AGXT2L2 | -0.0495
GGAGGUUUGUAGAAUAUGUTT against XYLT1 | -0.274
CGAGGAUAUUGACUGGGUATT against PRKCZ | -0.175
GACAAAAAGUCCAACCCUATT against CYB5R3 | -0.901
GAAUGAUCGUGAUCCUCGUTT against AHCTF1 | -0.501
GAACUUUGAUGACGAGUGATT against RAD23A | -1.13 (active)
CUUCUGAACUCGGUCCUCATT against SLC5A5 | 1.01 (active)
GAAUGUAUCAGCUACCGAUTT against HYAL4 | -0.236
GGAUCAAUGUGACGGAGAATT against EMILIN2 | 0.726
GGUAGUCUAUCACUUCGAATT against TRIM37 | -0.108
CCUCUCUAGUAAUGCAAGATT against NAT12 | -0.0807
CUGCAGUUCUUAAUACGAATT against PSMD1 | -1.61 (active)
GCCCUGAACAAGUUGCUCATT against TRPV6 | -0.511
GGAUGGAACUUUACCCUCATT against MKL2 | -0.863
CCAGGUCCCUAAUCAUGGATT against NOXA1 | -0.441
CUACAGUCGGGAACAUGAATT against CLK3 | -1.11 (active)

Sequence | median seed-adjusted z-score
GGCUUCAGGUUAUAGUCAATT against OTX2 | -0.00351
GGCUAUCAUCUACACCCGATT against UGCG | 0.492
GCAGGACCUUUUAGCAUCUTT against LYL1 | -0.118
GCACUACGGACCAUAGUUATT against NRF1 | 0.608
CAAAUCCUAUAGUAUAACATT against RPS6KC1 | 0.344
AGAUAUAUAAAUCAACGAATT against LSM3 | -1.36 (active)
GCCGAUACCUUCACUCGAATT against TAP1 | -0.506
GGAACUGUUUAUAAGGGUATT against RAF1 | 0
CUGGAUGAGGUGUACCUUATT against XPNPEP1 | -1.5 (active)
GCCCAACAGUCAUUCAACATT against CHMP5 | 0
GCGGAGCAUUUGCAACAAATT against NR6A1 | -0.287
CGCUCACUGUUCUUCGGCUTT against RAD9A | -0.0564
GGCCUUUCCUUUACUGUCATT against ABCC4 | -1.66 (active)
GGACUACAAAGGUUCUCGATT against CDH18 | 0.21
GGGUGUAAUUCAUAAGGGUTT against PSMD1 | -1.61 (active)
GCAUUUCGCUGUACAAGUUTT against IPO4 | -0.0188
GGAAUUUACAUGGUCUAUUTT against PHF6 | -0.268
GCAACGAGUUCAACCUGGATT against RAB11B | -0.857
GGAUCUAAUCUUAGAUGUATT against POLR2H | -2.74 (active)
GGAGACCAACUGCAACUUUTT against ZACN | 0.065
GUGUCCAACAGAUACGGAATT against DSCAM | -0.527
